Results on 38 compounds are retold here after PubChem BioAssay (EPA / NIEHS).

In general, AC50 refers to the concentration giving half of the maximal activity seen.

Where a structure was tested more than once in an assay, its records may differ in their call. The source made the active and inactive calls. Rule for the calls: active = hit-call score of the fitted dose curve at least 0.9, where 1 is the maximum; inactive = score below 0.9.

A short description of the assay: ATG_EGR_CIS: Attagene CIS-FACTORIAL HepG2 Assay for human Early Growth Response 1 (EGR1) (AID 2282938). Conditions: HepG2 Attagene CIS-FACTORIAL EGR reporter mRNA; actives raise or lower the signal. As to the method: ATG_CIS is a cell-based, multiplexed-readout assay that uses HepG2, a human liver cell line, with measurements taken at 24 hours after chemical dosing in a 24-well plate.ATG_EGR_CIS is one of 52 assay component(s) measured or calculated from the ATG_CIS assay. It is designed to make measurements of mRNA induction, a form of inducible reporter, as detected with fluorescence intensity signals by Reverse transcription polymerase chain reaction (RT-PCR) and Capillary electrophoresis technology.Data from the assay component ATG_EGR_CIS was analyzed into 1 assay endpoint. This assay endpoint, ATG_EGR_CIS, was analyzed with bidirectional fitting relative to DMSO as the negative control and baseline of activity. Using a type of inducible reporter, measures of mRNA for gain or loss-of-signal activity can be used to understand the reporter gene at the transcription factor-level as they relate to the gene EGR1. Furthermore, this assay endpoint can be referred to as a primary readout, because this assay has produced multiple assay endpoints where this one serves a reporter gene function. To generalize the intended target to other relatable targets, this assay endpoint is annotated to the dna binding intended target family, where the subfamily is zinc finger.
Human liver HepG2 cells are transiently transfected with multiple reporter transcription units (MRTUs) in 6-well plates using FuGene 6 reagent (Roche; 3 ml FuGene/1 mg DNA). The MRTU constructs are regulated by a cis-regulating element (promoter). […] A major difference between the CIS and TRANS system is that in CIS activities of endogenous TFs are measured, whereas the TRANS assay evaluates changes in activities of exogenous, chimeric NR-Gal4 proteins. […] At the end of 24 hour incubation, total RNA was isolated using TriZol reagent (Invitrogen). The isolated RNA is then reverse-transcribed using oligo(dT) primer and Mo-MLV reverse transcriptase (Invitrogen) with DNAse I (Ambion) treatment for 30 min. The one-tenth of the produced cDNA was amplified by PCR using Taq DNA polymerase (Invitrogen) and two reporter sequence-specific primers. The PCR products were fluorescently labeled by primer extension with 6-arboxyfluorescein (6-FAM) 5'-labeled reporter sequence-specific primer (2 min at 95 C, 20 s at 68 C and 10 min at 72 C) and these products were digested with 5U of HpaI (New England Biolabs) for 2h at 37 C. The fragments were purified using Qiaquick PCR columns (Qiagen), analyzed on an ABI 3130xL genetic analyzer (Applied Biosystems) with peak positions identified by using a set of X-rhodamine (ROX)-labeled MapMarker1000 molecular weight standards (BioVentures). The raw capillary electrophoresis data was processed using Attagraph software (Attagene).
For `CCOC(=O)O[C@H](C)OC(=O)c1ccc2c(c1)cc(C(=O)NC1CCN(C(C)C)CC1)n2Cc1cc(-c2ccc(Cl)s2)on1`, the compound was called inactive.

Regarding `Cc1ccc(C(C)C)cc1`, the compound was classed as inactive.

For `Cc1cc(F)ccc1-c1cc(N2CC[C@@H](O)[C@H]2CO)ncc1N(C)C(=O)C(C)(C)c1cc(C(F)(F)F)cc(C(F)(F)F)c1`, the call was inactive. As to `NCc1cccc(C2CCN(C(=O)c3ccc(C#Cc4ccccc4F)o3)CC2)c1`, the AC50 is 11 µM (active).

For the compound `CO[C@H]1/C=C/O[C@@]2(C)Oc3c(C)c(O)c4c(O)c(c(/C=N/N5CCN(C)CC5)c(O)c4c3C2=O)NC(=O)/C(C)=C\C=C\[C@H](C)[C@H](O)[C@@H](C)[C@@H](O)[C@@H](C)[C@H](OC(C)=O)[C@@H]1C`, the compound was classed as inactive.

On to `CCCCCCCCCCCC[N+](C)(C)C`, for which the call was inactive. In the case of `CC(=O)N1CCN(c2ccc(OC[C@H]3CO[C@](Cn4ccnc4)(c4ccc(Cl)cc4Cl)O3)cc2)CC1`, the half-maximal activity concentration (AC50) is 11.6 µM (active). With `O=C1O[C@H]([C@@H](O)CO)C(O)=C1O`, the result was inactive. Consider `CCN(Cc1cccnc1)C(=O)c1cccc(Cl)c1[C@]1(C)C(=O)N(Cc2ccc(OC)cc2OC)c2ccc(Cl)cc21`, for which the half-maximal activity concentration (AC50) was 3.83 µM (active). For `O=c1[nH]sc2ccccc12`, the compound was classed as inactive. On the same count and under the same terms, the same measure for `COc1cccc([C@H](O)C2CCN(CCc3ccc(F)cc3)CC2)c1OC`: “inactive”.

`CC[C@@H]1C[C@H](N(Cc2cc(C(F)(F)F)cc(C(F)(F)F)c2)C(C)=O)c2cc(C(F)(F)F)ccc2N1C(=O)OC(C)C`: the compound was classed as inactive. The same measure, in the same setting: the same measure for `CCCCCCCCN(C)CCCCCCCC`: “inactive”.

For `COc1cc(C(=O)NC2CCN(C)CC2)ccc1Nc1ncc2c(n1)N(C1CCCC1)CC(F)(F)C(=O)N2C`, the AC50 was 2.26 µM (active). As for `Oc1ccc2ccccc2c1`, the compound was called inactive. For the compound `CCN(CC)C(=O)c1cc(S(=O)(=O)Cc2ccccc2)c(N2CCC(c3ccccc3)CC2)cc1N(CC)CCN(C)C`, the compound was classed as inactive.

Turning to `O=C1c2ccccc2C(=O)N1CCc1noc(-c2ccc(CN3CCCCCC3)s2)n1`, the compound was called inactive. Same read-out and setting: the same measure for `CC(C)(O)c1ccc(CNC(=O)c2cccnc2Oc2ccc3nonc3c2)cc1`: “inactive”.

As to `O=C(O)c1ccccc1C(=O)OCc1ccccc1`, the outcome was inactive. Consider `CCCC(=O)OCCC(C)C`, for which the call was inactive. For `c1ccc2n[nH]nc2c1`, the compound was called inactive. On to `CN1C(=O)CC[C@H]1c1cccnc1`, for which the result was inactive. In the case of `Cc1ccc2oc(CN(Cc3ccccc3)C(=O)Nc3c(F)cc(F)cc3F)c(-c3ccc(Cl)cc3)c2c1`, the result was inactive. Regarding `CN(C)C(=O)C1(N2CCCCC2)CCN(CC[C@@]2(c3ccc(Cl)c(Cl)c3)CN(C(=O)c3ccccc3)CCO2)CC1`, the result was inactive. As to `C[C@]12CC[C@@H]3c4ccc(O)cc4CC[C@H]3[C@@H]1CC[C@H]2O`, the AC50 was 42 µM (active) and the compound was classed as inactive. Take `CC(O)CC(C)(C)O` (stereo not given): the result was inactive. Regarding `O=C(O)Cc1cc(I)c(Oc2ccc(O)c(I)c2)c(I)c1`, the result was inactive.

For the compound `O=C=NCCCCCCN=C=O`, the compound was called inactive.

For `CCCCOC(=O)CC(CC(=O)OCCCC)(OC(C)=O)C(=O)OCCCC`, the call was inactive. Still for that read-out and setting: the same measure for `CCCCCCCCCCCO`: “inactive”; for `O=c1c(-c2ccc(O)cc2)coc2cc(O)cc(O)c12`: “inactive”. Same read-out and setting: as for `Cc1ncc(CO)c(CO)c1O`, the entry is “inactive”. Consider `CCCCOC(=O)c1ccc(O)cc1`, for which the compound was classed as inactive and the half-maximal activity concentration (AC50) is 97.1 µM (active). As to `Clc1ccccc1C(c1ccccc1)(c1ccccc1)n1ccnc1`, the AC50 is 8.64 µM (active). Same read-out and setting: as for `Cc1oc2c(NC(=O)c3c(Cl)cccc3Cl)cccc2c1C(C)(C)O`, the figure is 47.6 µM (active).

With `CCCCCCCCOC(=O)c1cc(O)c(O)c(O)c1`, the call was inactive. Same read-out and setting: the same measure for `CCCCCCCC[Si](OCC)(OCC)OCC`: “inactive”; for `COCC(C)OCC(C)OCC(C)O` (stereo not given): “inactive”.
